Results on 26 molecules are retold here after PubChem BioAssay (EPA / NIEHS).

The term AC50 denotes the concentration at which the activity in the assay is half-maximal.

SMILES strings stand for the structures. Results filed as inconclusive are left out. Active and inactive are the calls of the source. How the source made its calls: active means hit-call score of the fitted dose curve at least 0.9, where 1 is the maximum; inconclusive means response in the unintended direction; inactive means score below 0.9.

Sequence of human Ephrin type-A Receptor 2 (EphA2), EPHA2 (gene 1969) (P29317 whole entry, looked up): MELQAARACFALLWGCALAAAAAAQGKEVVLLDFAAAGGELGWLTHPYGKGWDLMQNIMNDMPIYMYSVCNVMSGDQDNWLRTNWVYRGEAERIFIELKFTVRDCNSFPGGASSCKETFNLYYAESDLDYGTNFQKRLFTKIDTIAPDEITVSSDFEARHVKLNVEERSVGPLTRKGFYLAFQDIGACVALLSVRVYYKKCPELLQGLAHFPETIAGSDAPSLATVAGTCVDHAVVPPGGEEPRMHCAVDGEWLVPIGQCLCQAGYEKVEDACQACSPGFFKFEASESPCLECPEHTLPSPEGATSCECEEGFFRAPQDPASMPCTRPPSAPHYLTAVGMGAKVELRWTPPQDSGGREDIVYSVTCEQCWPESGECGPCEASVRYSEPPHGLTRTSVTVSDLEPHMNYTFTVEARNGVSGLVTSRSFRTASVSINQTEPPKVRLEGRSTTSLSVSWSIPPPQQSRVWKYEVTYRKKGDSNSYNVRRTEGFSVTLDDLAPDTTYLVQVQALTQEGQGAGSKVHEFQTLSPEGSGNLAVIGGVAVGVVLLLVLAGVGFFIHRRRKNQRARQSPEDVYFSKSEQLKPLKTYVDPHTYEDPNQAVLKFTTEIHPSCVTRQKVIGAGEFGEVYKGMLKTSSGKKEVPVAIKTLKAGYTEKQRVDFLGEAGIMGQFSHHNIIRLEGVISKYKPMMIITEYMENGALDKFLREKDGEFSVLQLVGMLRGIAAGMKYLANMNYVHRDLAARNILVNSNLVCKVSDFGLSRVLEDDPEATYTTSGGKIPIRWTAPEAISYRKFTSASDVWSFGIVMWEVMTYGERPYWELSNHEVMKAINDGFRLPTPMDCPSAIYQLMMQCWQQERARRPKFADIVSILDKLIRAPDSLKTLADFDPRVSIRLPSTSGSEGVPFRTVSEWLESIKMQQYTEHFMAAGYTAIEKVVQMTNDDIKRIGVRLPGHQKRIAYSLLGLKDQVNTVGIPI

This assay deals with human Ephrin type-A Receptor 2 (EphA2), EPHA2 (gene 1969) (UniProt P29317). Briefly: NVS_ENZ_hEphA2: NovaScreen (NVS) Enzymatic Assay for human Ephrin type-A Receptor 2 (EphA2) (AID 2283155). The method, then:
NVS_ENZ_hEphA2 is a biochemical, single-readout assay that uses extracted gene-proteins in a cell-free assay. Measurements were taken 1 hour after chemical dosing in a 384-well plate.NVS_ENZ_hEphA2 is one of one assay component(s) measured or calculated from the NVS_ENZ_hEphA2 assay. It is designed to make measurements of enzyme activity, a form of enzyme reporter, as detected with fluorescence intensity signals by Fluorescence and electrophoretic mobility shift technology.Data from the assay component NVS_ENZ_hEphA2 was analyzed into 1 assay endpoint. This assay endpoint, NVS_ENZ_hEphA2, was analyzed in the positive analysis fitting direction relative to DMSO as the negative control and baseline of activity. Using a type of enzyme reporter, loss-of-signal activity can be used to understand changes in the enzymatic activity as they relate to the gene EPHA2. Furthermore, this assay endpoint can be referred to as a primary readout, because this assay has produced multiple assay endpoints where this one serves a enzymatic activity function. To generalize the intended target to other relatable targets, this assay endpoint is annotated to the kinase intended target family, where the subfamily is receptor tyrosine kinase.
Binding assays used specific radioligands (tritiated, iodinated) with non-radioactive competitive displacement ligands in agonist or antagonist protocols (as indicated) and various reference compounds and inhibitors to titrate specific binding to receptors and transporters. Most enzyme assays (CYPs, kinases, phosphatases, proteases, HDACs) used recombinant protein and specific substrates (fluorescence mostly, some colorimetric and radioactive) and inhibitors, followed by a biochemical separation of substrate and product. All assays for the biochemical HTS were initially run in duplicate at a single concentration (10 uM for CYP450 assays and 25 uM for all others). Assay-chemical combinations meeting a pre-defined threshold (e.g., 30% inhibition and other criteria defined below) were then run in singleton concentration-response format with maximum concentration of 20 uM for CYPs and 50 uM for all others. Each assay was run with positive and negative controls, and concurrent controls on every plate. The follow-up (secondary) screen tested active chemical-pairs in concentration series, as well as a few additional assays not tested in the primary screen, some selected negative inactives, and several cases re-run in the concentration series for confirmatory purposes.
As to `O=Cc1ccccc1C=O`, the call was inactive.

For the molecule `CC(=O)c1ccccc1`, the outcome was inactive.

Consider `CNS(=O)(=O)c1cc(C(=O)N2CCC(CCN3C4CCC3CC(n3c(C)nc5ccccc53)C4)(c3cccc(F)c3)CC2)c(Cl)cc1F` (stereo unspecified), for which the molecule was classed as inactive.

With `CCOC(=O)NCCOc1ccc(Oc2ccccc2)cc1`, the molecule was classed as inactive.

Regarding `CCN(CC)C(=S)SSC(=S)N(CC)CC`, the result was inactive.

For the molecule `Cc1ncc(CO)c(CO)c1O`, the molecule was called inactive.

As to `c1ccc2[nH]c(-c3cscn3)nc2c1`, the result was inactive.

In the case of `CC(C)(c1ccc(O)cc1)c1ccc(O)cc1`, the call was inactive.

Take `Cc1nc(-c2ccccn2)ncc1C(=O)Nn1cc(C)c2cc(F)ccc21`: the call was inactive.

For `CCCCc1oc2ccccc2c1C(=O)c1cc(I)c(OCCN(CC)CC)c(I)c1`, the outcome was inactive.

On to `Cc1ccc(Cl)cc1`, for which the molecule was classed as inactive.

Take `N#CCCCCC#N`: the molecule was called inactive.

For the molecule `Cc1ccc(N)cc1O`, the AC50 was 18.1 µM (active).

With `N#C[C@@H]1CC(F)(F)CN1C(=O)CNC1CC2CCC(C1)N2c1ncccn1` (stereo partly specified), the call was inactive.

For `CCCCCCCCCCCCCC[P+](CCCC)(CCCC)CCCC`, the AC50 was 9.76 µM (active).

Regarding `CC1=C(/C=C/C(C)=C/C=C/C(C)=C/CO)C(C)(C)CCC1`, the call was inactive.

As to `CC[C@H](C)C(=O)O[C@H]1C[C@H](O)C=C2C=C[C@H](C)[C@H](CC[C@@H](O)C[C@@H](O)CC(=O)O)[C@H]21`, the result was inactive.

In the case of `CC(C)c1cccc(C(C)C)c1`, the outcome was inactive.

With `Cc1ccc(C(C)(C)C)c(O)c1`, the molecule was classed as inactive.

Turning to `O=C(Nc1ccc(Cl)cc1)Nc1ccc(Cl)c(Cl)c1`, the result was inactive.

For `O=C(O)Cc1cc(I)c(Oc2cc(I)c(O)c(I)c2)c(I)c1`, the call was inactive.

In the case of `Clc1nc(Cl)c(Cl)c(Cl)c1Cl`, the call was inactive.

As to `O=C(O)c1cccc(Oc2ccccc2)c1`, the outcome was inactive.

`CCCOc1sc(C(=O)N2CCC(c3cc(CN)ccc3F)CC2)c(C)c1Br`: the molecule was classed as inactive.

As to `O=C(NO)C1(NS(=O)(=O)c2ccc(Oc3ccc(F)cc3)cc2)CCOCC1`, the molecule was called inactive.

Regarding `CN(C)C(=O)NC1(c2ccccc2)CCN(CCC[C@]2(c3ccc(Cl)c(Cl)c3)CCCN(C(=O)c3ccccc3)C2)CC1`, the call was inactive.
